Data from ChEMBL document CHEMBL3988442, “University of Dundee, Small-Polar-MMV Screening Library” (2021).
Among all 48,000 compounds or so, about 13,000 (27%) showed an effect of 50% or more. Some of the results follow.

tested on: Wolbachia pipientis; experiment: Anti-Wolbachia Cell-Based Screen; type: functional; set-up: scale not given: in the data most compounds retested in dose-response had high values; conditions: 5 µM

| Compound | Percent Effect [%] |
| --- | --- |
| CCOC(=O)C1CCN(C(=O)Cc2c(C)nc(C)[nH]c2=O)CC1 | 4.435 |
| Cc1cccc2c1CCN(c1cc(N3CCCC3CO)ncn1)C2 (stereo not drawn) | 1.096 |
| COCCc1noc(C2CCN(S(=O)(=O)c3cccs3)CC2)n1 | -5.417 |
| Cc1ccc(C(=O)N2CCN(Cc3nc(C(C)C)no3)CC2)c(=O)[nH]1 | -11.93 |
| COc1cc(CNC(=O)NCCCF)cc(Br)c1OC | -2.867 |
| CN(C)C(=O)CN1CCC2(C1)CN(CC1CCOC1)C2.O=C(O)C(F)(F)F.O=C(O)C(F)(F)F (stereo not drawn) | -5.986 |
| OC1(Cn2ccc3ccncc32)CCN(Cc2ccccn2)CC1 | -11.69 |
| CC(C)NC(=O)CCNC(=O)Nc1cccc(-c2nccn2C)c1 | -18.82 |
| Cc1cc(C(=O)N2CCCC(c3nccn3Cc3cscn3)C2)on1 (stereo not drawn) | -8.995 |
| Cc1nc(CN2CCN(C3CCOC3)Cc3cccnc32)cs1.O=C(O)C(F)(F)F.O=C(O)C(F)(F)F.O=C(O)C(F)(F)F (stereo not drawn) | -13.84 |
| Cc1cnn(CC2CCCN2Cc2nccn2C)c1 (stereo not drawn) | -1.089 |
| CCCN(CCS(C)(=O)=O)C1CCc2ccccc2C1 (stereo not drawn) | 9.171 |
| Cc1noc(C)c1NC(=O)N1CCC(NC(=O)OC(C)(C)C)CC1 | -9.132 |
| COCc1nc(C)cc(Nc2ccc3c(c2)CC(=O)N3)n1 | -4.999 |
| COCCCNC(=O)Nc1ccc(OCc2noc(C3CC3)n2)cc1 | 4.086 |
| Cc1ccc(CNC(=O)C2CCNC(=O)C2)c(OCCC(C)C)c1 (stereo not drawn) | 103.9 |
| COc1c(CNC2CCc3cc(C)ccc32)c(C)nn1C (stereo not drawn) | 196.3 |
| O=S(=O)(c1ccccc1F)N1CCC(Oc2cccnn2)CC1 | -7.526 |
| CC(C)c1ccn(C2(C(=O)O)CCN(c3cc(C(N)=O)ccn3)CC2)n1 | 10.23 |
| O=C(c1ccccn1)N1CCC(Cc2cnc3[nH]ccc3c2)CC1 | 136.1 |
| O=C(O)C(F)(F)F.O=S(=O)(c1cccs1)N1Cc2nc(CN3CCCCC3)oc2C1 | 109.1 |
| O=C(CC1CCN(CCc2ccccc2)CC1)N1CCCOCC1 | 161.2 |
| O=C1CCNC(=O)N1CC(=O)N1CCC1c1ccc(F)cc1 (stereo not drawn) | 13.18 |
| CN(C(=O)c1cccnc1OCC(F)F)c1ccc2c(c1)CCO2 | -7.463 |
| Cc1cc(CN(C)C(=O)C2CCCN(C(N)=O)C2)no1 (stereo not drawn) | 12.67 |
| CCn1ccnc1CN1CCN(CCOc2ccccc2OC)CC1 | 1.541 |

| Compound | Percent Effect [%] |
| --- | --- |
| Cc1nc(CN2C[C@@H]3CN(C(=O)c4ccco4)C[C@@H]3C2=O)cs1.O=C(O)C(F)(F)F | -11.8 |
| COc1ccc(C2=CCN(C(=O)C3CCN(C)C(=O)C3)CC2)cc1 (stereo not drawn) | -8.99 |
| CO[C@H]1[C@@H]2CC[C@H]1CN(c1nc(C)nc3ccsc13)C2 | 116.9 |
| O=C1O[C@@H]2CN(CCc3ccccc3)C[C@@H]2N1CCCN1CCOCC1 | -3.811 |
| Cc1nn(C)c(N(C)C)c1CNCCNS(C)(=O)=O | -8.307 |
| O=C1CCC(=O)N1c1nn(Cc2ccccc2)cc1Cl | 98.19 |
| CC(C)C(=O)N1CCOC2(COCCN(c3ncccn3)C2)C1 (stereo not drawn) | 1.497 |
| O=C(c1cccc(S(=O)(=O)NC[C@@H]2C[C@H](F)CN2)c1)N1CCCCC1 | 0.137 |
| COCc1noc(C2(c3ccc(F)cc3)CCOCC2)n1 | -32.93 |
| CN(Cc1nc(N2CCCC2)ncc1-c1ccncc1)C(=O)C(C)(C)C.Cl | 94.15 |
| CCOc1ccc(C(=O)NCc2ccnc(N3CCCC3)c2)cn1 | -6.067 |
| CCN(CCC(=O)OC)S(=O)(=O)c1cnc2c(c1)c(C)nn2C | 10.85 |
| O=C(O)C(F)(F)F.O=C(O)C(F)(F)F.c1cncc(COCc2nnc3n2CCN(Cc2ccoc2)C3)c1 | 7.608 |
| CN(C)CCC1CCN(Cc2ccn(C)c(=O)c2)CC1 | 112.8 |
| CCC(O)(CNCc1ccncc1)c1ccc(Br)cc1 (stereo not drawn) | 15.97 |
| CC(C)(NCc1cccc(C(N)=O)c1)c1ccc2c(c1)OCO2 | 2.76 |
| O=C(CC1CC1)N[C@@H]1CN(Cc2ccco2)C[C@@H]2CCCO[C@@H]21.O=C(O)C(F)(F)F | -7.613 |
| CCn1c(C)nnc1CN(C)C1CCN(Cc2nnc(C3CC3)o2)C1 (stereo not drawn) | 99.37 |
| O=C1O[C@@H]2CN(Cc3cccnc3)C[C@@H]2N1CCCN1CCOCC1 | 7.451 |
| Cc1ncsc1CCN(C)Cc1cc2n(n1)CCN(Cc1ccco1)C2 | 0.12 |
| CN(C)C(=O)[C@@H]1C[C@@H]2CCN(C3CCOCC3)C[C@@H]2O1 | 104.3 |
| Cc1cccc(N2CCN(CCCNC(=O)c3nccn3C)CC2)c1 | 29.8 |
| COCc1cc(N2CCc3onc(-c4cccc(OC)c4)c3C2)ncn1 | -6.434 |
| Cc1ncncc1C(=O)N1CCCC1c1c(C)nn(C)c1Cl (stereo not drawn) | 95.8 |
| Cc1ccc(N2CCCC(NC(=O)Cc3csc(C)n3)C2=O)cc1 (stereo not drawn) | -8.265 |
| CN1CCS(=O)(=O)[C@@H]2CCN(C(=O)CC(C)(C)C)CC[C@@H]21.O=C(O)C(F)(F)F | 96.97 |

| Compound | Percent Effect [%] |
| --- | --- |
| CCSCCC(=O)NCc1cnn(-c2ccc(F)cc2F)c1 | 1.546 |
| COCc1cnc2n1CCN(C(=O)c1cnc3ccccc3c1)C2C (stereo not drawn) | -17.18 |
| O=C1CCOC[C@]2(CN(Cc3ccccc3)C[C@H]2c2cccc(F)c2)N1 | 100.5 |
| CS(=O)(=O)N1C[C@@H]2OCC(=O)N(CC3CC3)[C@@H]2C1 | -6.528 |
| CCc1cnc(N2CCN(Cc3ccncc3)CC2)s1 | -22.29 |
| CC(=O)N1CCC2(CC1)COCCN2CCN(C)C.O=C(O)C(F)(F)F.O=C(O)C(F)(F)F | 6.129 |
| O=C(c1ccccn1)N1C[C@@H]2CC[C@H](C1)N(C(=O)c1ccsc1)C2 | -66.93 |
| CCn1cnnc1C1CCN(C(=O)c2cc(F)ccc2OC)CC1 | 106.7 |
| O=C(NCC1=CCCCC1)C(c1cccnc1)N1CCOCC1 (stereo not drawn) | -8.257 |
| O=S1(=O)NC(c2ccnc(N3CCCCC3)n2)=Nc2ccccc21 | 89.99 |
| CC(C)C(=O)N1CCN(S(=O)(=O)C2CC2)CC2(CC(=O)N(C)C2)C1 (stereo not drawn) | -3.068 |
| Cc1c(CN2CCCCC2)c(O)n(CCCO)c(=O)c1C#N | 106.4 |
| CN(CCO)Cc1nnc(C2CCN(C(=O)c3cccnc3)CC2)n1C | -5.743 |
| CCOCC1CN(C(=O)c2ccoc2)Cc2nn(C)cc21 (stereo not drawn) | -3.903 |
| CCc1nc(N2CCN(Cc3ncccc3C)CC2)c2cnn(C)c2n1 | 1.339 |
| C[C@@H]1CN(CC(C)(C)N2CCOCC2)C[C@@]1(O)C1CC1 | 17.03 |
| Cc1ccsc1C(=O)Nc1cc(Br)c(=O)n(C)c1 | -6.468 |
| CNCC(=O)N1CCCC1c1n[nH]cc1-c1ccccc1F.Cl (stereo not drawn) | 165.9 |
| CCc1nc(C2CCCN(C(=O)NC(C)C)C2)no1 (stereo not drawn) | 123.4 |
| CN(C)C(=O)N[C@H]1CN(Cc2ccc3c(c2)OCO3)[C@@H]2CCCO[C@H]12.O=C(O)C(F)(F)F | 93.48 |
| COC(=O)NCC(=O)N(C)Cc1csc(-c2cccs2)n1 | -9.296 |
| O=C1NCCN2CCN(C(=O)Nc3ccc(-c4ccccc4)cc3)CC12 (stereo not drawn) | -8.363 |
| CS(=O)(=O)N1CCCC(n2nnn(-c3ccccc3)c2=O)C1 (stereo not drawn) | 149.4 |
| CC(C)C1CN(C(=O)c2ccsc2)CCS1 (stereo not drawn) | 1.544 |
| CC1CN(C)CCN1C(=O)c1ccn(-c2ccc(F)cc2)n1 (stereo not drawn) | 101.7 |
| Cc1cc(F)ccc1OC1(C(=O)O)CCN(Cc2nccn2C)CC1 | -12.18 |

| Compound | Percent Effect [%] |
| --- | --- |
| N#Cc1ccc(N2CCCN(CC(=O)N3CCNC(=O)C3)CC2)cc1 | -15.62 |
| CCOc1cc(/C=C/c2ncc(C(=O)NC)s2)ccc1OC | 34.03 |
| O=C(NC1CCN(c2ccc(-c3ccccc3F)nn2)C1)c1ccc[nH]1 (stereo not drawn) | 5.245 |
| CCN1CCC(NC(=O)CN2CCCCC2Cn2cc(C)cn2)CC1 (stereo not drawn) | 7.683 |
| N#Cc1ccc(C(=O)NCCCNc2ccc(C(F)(F)F)cn2)cc1 | -7.343 |
| CCn1cc(S(=O)(=O)NC(=O)CCc2c[nH]c3ccccc23)cn1 | 5.036 |
| CCN1CCN(C[C@@H]2CN(c3ncccc3C(F)(F)F)C[C@@H]2CO)CC1 | -2.806 |
| O=C(O)C(=O)O.c1cnc(-c2noc(C3CN(Cc4ccc5c(c4)CCO5)C3)n2)nc1 | 8.464 |
| CCCNC(=O)N1CCc2ccc(S(=O)(=O)N3CCOCC3)cc2C1 | -14.34 |
| CCS(=O)(=O)N1CC[C@@H]2[C@H](CC1)N(CC(C)C)CCS2(=O)=O.O=C(O)C(F)(F)F | -5.407 |
| CNC(=O)[C@@]12CCC3(CCNCC3)[C@@H]1CN(S(C)(=O)=O)C2 | 151.6 |
| Cc1cc(Oc2ccccc2)nc(C2CCN(CCO)CC2)n1 | 153.9 |
| COc1ccc(NC(C)=O)c(N2CCN(C(C)=O)CC2)n1 | 4.921 |
| CS(=O)(=O)N1C[C@@H]2OCC(=O)N(CC3CCC3)[C@@H]2C1 | -1.197 |
| Cc1cc(C(=O)N2CCCC(C)C2)ccc1NCC(=O)N1CCOCC1 (stereo not drawn) | 106.6 |
| CC(C)(C)OC(=O)N1CCN(S(=O)(=O)CCCC#N)C2(CCCCC2)C1 | 111.4 |
| Cn1ccc(CN2CCC(CCc3ccc(O)cc3)CC2)cc1=O | 11.88 |
| O=C(CN1CCOC(CNc2cccnn2)C1)N1CCCCC1 (stereo not drawn) | 113.9 |
| CC(C)c1nn(C)c(N(C)C)c1CNCc1ccccc1CN(C)C | -8.36 |
| CN1CC[C@H](N(Cc2ccccc2)C2COC2)C[C@H](O)C1 | 101.7 |
| Cc1occc1C(=O)N1CCCN(Cc2ncc(Cl)n2C)CC1 | 3.419 |
| COc1ccc(Oc2cccnc2)cc1CN1CCCC1 | 40.81 |
| Cc1ncnc2c1CCN(Cc1cccs1)CC2.O=C(O)C(F)(F)F | -21.74 |
| O=C(O)c1cccc(N2CCC(Oc3cccc(F)c3)CC2)n1 | 3.827 |
| CO[C@H]1CC[C@H]2[C@H]1OCCN2C(=O)C1=CCCC1 | 2.583 |
